The values that follow come from PubChem BioAssay AID837 (The Scripps Research Institute Molecular Screening Center, 2007).

Each structure is given as a SMILES string. Activity calls are given as the source filed them.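 Rule for the calls: active = relative FRET score above 0.01, or acceptor fluorescence over 30% below the sample-well median; inactive = the rest.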

In this experiment the target is Protein Rev (Human immunodeficiency virus type 1 group M subtype B (isolate WMJ22)) (UniProt P05866). The experiment can be described thus: HIV-1 Rev-RRE binding inhibitors, retest, confirmation, biochemical, FRET, acceptor and relative FRET calls (AID 837).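 Note: relative FRET combines rise in Cy5 acceptor with fall in fluorescein donor.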 Conditions: Fl-Rev peptide / Cy5-RRE RNA FRET, 1536-well; at 8 µM.
Chain of Protein Rev (Human immunodeficiency virus type 1 group M subtype B (isolate WMJ22)) (P05866 whole entry, looked up): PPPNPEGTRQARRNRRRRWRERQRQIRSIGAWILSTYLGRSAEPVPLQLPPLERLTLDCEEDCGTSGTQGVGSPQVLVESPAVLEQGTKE
With `Cc1cccc(NC2=NC3(CCCCC3)N=C(N)N2)c1C`, the result was inactive. With `CC(=O)c1ccc2c(c1)c1ccccc1n2CC(C)C`, the result was inactive. Consider `Nc1nc(Nc2ccccc2)nc2ccccc12`, for which the call was inactive.

With `O=C(Cn1cnc2ccccc2c1=O)N1CCOCC1`, the call was inactive. As for `CC(C)CN=c1cc(-c2ccccc2)oc2ccc(Cl)cc12`, the entry is “active”; as for `CCC(C)(C)c1ccc(OCCN2C(=O)NC(C)(C)C2=O)cc1`, “inactive”; as for `CC(C(=O)O)N1C(=O)/C(=C/C=C/c2ccco2)SC1=S` (stereo not given), “inactive; quenches the donor”. For the compound `CCOc1cc(-c2ccc(N)c(OCC)c2)ccc1N`, the outcome is “active; fluoresces like the donor”. The result for `Cc1ccc(C2NC(=O)c3c(sc4c3CCN(C)C4)N2)s1` (stereo not given) reads “inactive”; that for `O=c1[nH]c(Nc2ccc(F)cc2)cc2ccccc12`, “inactive”. As for `C1=C2C[N+]3(CCCC3)CC2Cc2ccc3ccccc3c21` (stereo not given), the entry is “inactive”; as for `N#Cc1c(NCCN)nc(-c2ccco2)c2c1CCCC2`, “inactive”; as for `CCOC(=O)c1cn2nc(-c3ccc(OCC)cc3)cc2nc1C1CCN(C(=O)OC(C)(C)C)CC1`, “inactive”. Regarding `CCN(CC)CCCNC(=O)c1cc(-c2ccc(Cl)c(Cl)c2)on1`, the compound was called inactive. As for `Cc1ccc(C(=O)/C=C/c2ccccc2)o1`, the compound was called inactive. As for `CNCCCOc1ccc(C(C)(C)c2ccccc2)cc1`, the entry is “active”; as for `CCOC(=O)c1c(C)n(C)c2ccc(O)c(CN(C)C)c12`, “active”. As for `CC(=Nc1ccc(C)cc1)c1sc2ccccc2c1O`, the entry is “inactive”. The result for `C/C=C/c1ccc(OCCCNC2CCCC2)c(OC)c1` reads “inactive”; that for `CCCCCCCCOc1ccc(C2OC34CCCCC3C(C#N)(C#N)C2(C#N)C(=N)O4)cc1` (stereo not given), “inactive”.
